# This excerpt belongs to a sample that is enriched for hits.
# D1 allo mod: D1 dopamine receptor (human) allosteric modulation; P21728; B-score at 10 µM; HEK293 D1, CRE-luciferase, dopamine EC30 potentiation; actives deviate in either direction; 58,000 tested, 5.9% active;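 active = luminescence count or its row- and column-corrected plate score outside the 99.7% band of the plate's sample wells, on either side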
# DAT uptake mod: human DAT dopamine uptake with cocaine, either direction; Q01959; LLC-PK1 hDAT cells, [14C]-dopamine uptake with cocaine IC80; actives deviate in either direction; B-score at 10 µM; 110,000 tested, 1.3% active;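 active = Z score or B-score, a plate-position-corrected score, falls beyond the plate's 99.7% confidence bounds, in either direction; inactive = both scores lie inside the 99.7% bounds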;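 also: scored against the spread of the other compound wells on the same plate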
# Target sequence (Q01959 whole entry, looked up): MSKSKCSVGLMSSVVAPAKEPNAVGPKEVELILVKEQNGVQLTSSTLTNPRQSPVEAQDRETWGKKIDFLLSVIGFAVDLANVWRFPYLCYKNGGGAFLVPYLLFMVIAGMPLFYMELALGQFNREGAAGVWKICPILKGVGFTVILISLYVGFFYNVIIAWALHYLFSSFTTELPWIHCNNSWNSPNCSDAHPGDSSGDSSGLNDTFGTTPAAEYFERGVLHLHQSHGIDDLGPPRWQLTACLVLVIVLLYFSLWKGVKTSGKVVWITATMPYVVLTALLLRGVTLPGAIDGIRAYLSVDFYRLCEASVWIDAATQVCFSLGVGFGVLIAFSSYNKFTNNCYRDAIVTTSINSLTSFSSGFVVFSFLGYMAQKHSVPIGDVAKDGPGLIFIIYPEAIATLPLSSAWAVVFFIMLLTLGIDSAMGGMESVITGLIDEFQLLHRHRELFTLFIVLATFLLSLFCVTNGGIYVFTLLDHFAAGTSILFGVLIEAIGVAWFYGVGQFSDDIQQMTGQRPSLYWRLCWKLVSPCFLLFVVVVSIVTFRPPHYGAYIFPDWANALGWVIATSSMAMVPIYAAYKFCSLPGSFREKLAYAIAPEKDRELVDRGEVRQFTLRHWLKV
# EphB4 antag: antagonists of human EphB4-ephrin-B2 interaction; EphB4 LBD / TNYL-RAW-Alexa532 peptide, fluorescence polarization; 97,000 tested, 0.15% active; inhibition, % at 7 µM; P54760;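 active = inhibition above the screen-wide mean inhibition plus 3 SD, cut at about 15% in these data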;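 also: 0% = DMSO wells and 100% = excess unlabeled TNYL-RAW peptide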
# The depositor's hits bear a star; nt = no result shown.
SMILES,D1 allo mod,DAT uptake mod,EphB4 antag
Cc1nc(NCCc2ccc(S(N)(=O)=O)cc2)c2c(C)c(C)sc2n1,nt,-0.56,-2
Cc1cc(C)nc(Sc2ccc3nnc(C(F)(F)C(F)(F)C(F)(F)F)n3n2)n1,-0.0067,-0.38,4
C=CCNc1sc(C(=O)c2ccccc2)c(N)c1-c1nc2ccccc2s1,nt,0.35,5
O=c1oc(-c2cccnc2)nc2ccccc12,-4.5*,-0.41,9
Cc1ccc2c(c1)-c1c(cnn1CC(=O)N1CCCN(Cc3ccccc3F)C1)CO2,-2.9*,-0.37,nt
COc1ccccc1NC(=O)N1CCC(c2nnc(SCC(N)=O)n2C)CC1,nt,-0.16,10
COC(=O)[C@@H]1C[C@H]2CC[C@H](O)C[C@H]2N1Cc1ccc(-c2ccccc2)cc1,nt,0.59,nt
Cc1ccc(C(=O)CCC(=O)Nc2cccc(C(F)(F)F)c2)cc1,nt,-0.66,-2
CCOC(=O)C1=C(O)/C(=C/c2cn(CC(=O)N3CCCC3)c3ccccc23)SC1=Nc1ccccc1,nt,-8.3*,6
Cc1ccc(NC2SC(=O)N(CC(=O)O)C2=O)cc1 (centres undefined),nt,0.032,-4
COc1cccc(C2CC(c3ccc(C)cc3)Nc3nc(N)nn32)c1 (centres undefined),0.64,-0.39,nt
CC(C)CCn1c(N2CCOCC2)nc2c1c(=O)n(CC(N)=O)c(=O)n2C,-0.6,1.8,-3
CCCCOC(=O)Nc1ccccc1C(=O)N1CCCC1,0.83,nt,nt
COc1ccc(NC(=O)CSc2nnc(-c3ccccn3)n2N)cc1,0.77,2.5*,-5
N#CC1=C(N)Oc2n[nH]c(-c3ccccc3)c2C1c1cccnc1 (centres undefined),1.8,-0.015,8
N=c1c(C(=O)NCc2ccco2)cc2c(=O)n3ccccc3nc2n1CCc1ccccc1,-3,4.1*,6
Cc1cccc(C)c1OCC(=O)Nc1cccc(-c2nnc(-c3ccccc3)o2)c1,nt,1.2,-4
O=C(Nc1ccc(N2CCOCC2)cc1)c1cnsn1,-6.8*,-0.59,nt
CCn1c2ccccc2c2nnc(SCC(=O)c3ccccc3)nc21,nt,0.83,5
CCc1ccc2[nH]c(=O)c(CN(CCCN3CCOCC3)C(=O)Nc3ccc(Cl)cc3)cc2c1,0.82,1.8,10
COC(=O)C1=C(C)NC(=O)NC1c1cccc(OC)c1OCc1ccccc1 (centres undefined),nt,nt,6
CCOC(=O)c1ccc2nc(C)c3c(c2c1)OC(C)C3 (centres undefined),-2.7*,0.17,4
C[C@H]1CC[C@@]2(O[C@H](CCO)C[C@H](O)[C@H]2O)O1,nt,-0.97,nt
COc1ccc(-c2nn3c(-c4ccccn4)nnc3s2)cc1OC,nt,1.1,nt
Cc1ccc(NC(=O)CC(O)(C(F)(F)F)C(F)(F)F)c(Br)c1,0.026,-3*,-5
SMILES,D1 allo mod,DAT uptake mod,EphB4 antag
C/C=C/C=C/C(=O)[C@@H]1[C@@H]([C@]2(C)OC(=O)C(C)=C2O)[C@H]2/C(=C(O)/C=C/C=C/C)C(=O)[C@]1(C)C(=O)C2(C)O (some centres undefined),nt,0.6,nt
O=S(=O)(Nc1ncnc2c1oc1ccccc12)c1ccc(Cl)s1,0.35,-0.0019,nt
Cc1ccc(-c2nc3ccccc3n3nnnc23)cc1,0.69,-0.096,3
O=C(CSc1nc2c(cnn2-c2ccc(F)cc2)c(=O)[nH]1)N1CCOCC1,0.74,-7.9*,-6
Cc1c(C(=O)NNc2cc(=O)n(C)c(=O)n2C)cccc1[N+](=O)[O-],nt,-1.5,nt
CCOC(=O)c1ccc(N2C(=O)c3n[nH]c(C)c3C2c2ccc(OC)c(OC)c2)cc1 (centres undefined),-2.3*,0.88,4
COc1cc(CCC(=O)OCn2nnc3ccccc3c2=O)cc(OC)c1OC,0.14,0.24,1
COc1ccc(NC(=O)CCN2C(=O)C3CC=C(Cl)CC3C2=O)cc1 (centres undefined),-0.67,nt,nt
O=C(C1CCC1)N1CCC(c2nc3c(nnn3Cc3c(F)cccc3Cl)c(=O)[nH]2)CC1,0.93,2.8*,-4
COc1ccc(CCNC(=O)NC23CC4CC(CC(C4)C2)C3)cc1OC,nt,0.62,-1
C=C(C)C(=O)Nc1cccc(C2=NOC3(C2)C[C@H](C(N)=O)N(C(=O)COc2ccc(Cl)cc2)C3)c1 (some centres undefined),nt,-0.64,nt
O=C(OCc1ccccc1)c1cn(-c2ccccc2)nc1-c1ccncc1,nt,-0.047,0
COCCn1ccc(O)c(Cc2ccccc2)c1=O,nt,0.062,-8
COc1ccc(-c2nnc3sc(CN4C(=O)c5ccccc5C4=O)nn23)cc1,-0.21,0.14,nt
COc1cccc(NC(=O)CCS(=O)(=O)c2cccs2)c1,0.95,-0.32,nt
COc1ccc(/C=C2\CCc3ccccc3C2=O)cc1Cn1nc(C)cc1C,nt,4.9*,2
CCN(CC)C(=O)CSc1nc2cc3c(cc2c(=O)n1Cc1ccc2c(c1)OCO2)OCO3,1.8,-0.12,nt
Cc1cccc(NC(=O)CC2SC(=NC3CCCCC3)NC2=O)c1 (centres undefined),-0.099,1.8,nt
CCCn1c(SCC(=O)Nc2ccc3c(c2)OCO3)nc2c1c(=O)n(C)c(=O)n2C,4.8*,-0.71,nt
COc1ccc(CNc2ccc(-c3ccccc3OC)nn2)cc1,nt,3.2*,6
